# Most compounds without a hit are left out; they make up all but 2.8% or so of the library.
# Pol eta inh-1 – qHTS for Inhibitors of Polymerase Eta; DNA polymerase eta (Homo sapiens), Q9Y253; recombinant Pol eta, fluorescent DNA replication assay; Potency, µM (series often up to 114 µM), for the others: at the highest dose activity change, negative = inhibition, most hits filed as inhibitors; actives 1.2% (n = 390,000); note: potency is the fitted concentration of half-maximal effect; % is set by controls: 0 for no effect and ±100 for the full control effect
#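 Pol eta at 10 nM preincubated with compounds 15 min at room temperature; reaction started with fluorescent substrate (50 nM final) and read kinetically at 0 and 10 min.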
# POLB inh – qHTS Assay for Inhibitors of DNA Polymerase Beta; Potency, µM (top dose mostly 114 µM), for the others: top-dose activity change, negative = inhibition, usual class: inhibitors; Pol beta primer extension/strand displacement, fluorescence kinetic; actives 1.3% (n = 340,000); P06746; note: potency is the fitted concentration of half-maximal effect; % is set by controls: 0 for no effect and ±100 for the full control effect
#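 Values derive from four-parameter Hill fits of normalized kinetic data: reads at 0 and 10 min following addition of 50 nM substrate to 10 nM Pol beta preincubated 15 min with compound.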
# Pol kappa inh – qHTS for Inhibitors of Polymerase Kappa; purified Pol kappa, fluorescent DNA synthesis assay, 10 min; Potency, µM (doses to about 107 µM), inactives show at the highest dose activity, negative = inhibition, most hits filed as inhibitors; actives 0.53% (n = 400,000); AID 588579, 2011; note: potency is the fitted concentration of half-maximal effect; % is set by controls: 0 for no effect and ±100 for the full control effect
#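 Activity was followed as the change in fluorescence between reads at 0 and 10 min after starting the reaction with 50 nM substrate. Beforehand, 10 nM polymerase had been preincubated with compound for 15 min at room temperature.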
# WRN helicase inh-1 – qHTS for Inhibitors of WRN Helicase. actives 0.46% (n = 360,000). AID 651768, 2012. WRN helicase unwinding, fluorescent forked duplex, kinetic. Potency, µM (highest dose often 114 µM), for the others: top-dose activity change, negative = inhibition, actives largely listed as inhibitors. Bifunctional 3'-5' exonuclease/ATP-dependent helicase WRN (Homo sapiens), Q14191; note: potency is the fitted concentration of half-maximal effect; % is set by controls: 0 for no effect and ±100 for the full control effect; nearly all actives have a fitted effect of over 55% in size
#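 WRN at 20 nM final preincubated with compound 15 min at room temperature; reaction started with 100 nM fluorophore/quencher forked duplex oligonucleotide and 2 mM ATP final. Unwinding followed kinetically by red fluorescence (ex 525, em 598 nm).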
# PI5P4K alpha inh – qHTS for Inhibitors of phosphatidylinositol 5-phosphate 4-kinase (PI5P4K); max response, %; Phosphatidylinositol 5-phosphate 4-kinase type-2 alpha (Homo sapiens), P48426; PI5P4Kalpha enzyme, ADP-Glo luminescence, 60 min; stronger effect = lower value; actives 1.2% (n = 330,000); active = max response of -50% or lower; inconclusive = between -30% and -50%; inactive = -30% or higher; note: value at the top dose of about 77 µM; % is set by controls: 0 for no effect and ±100 for the full control effect
#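 Enzyme plus substrate dispensed, test compounds pinned in, then ATP (5 microM final) added. After 60 min at RT, ADP-Glo reagent 1 for 45 min and reagent 2 for 30 min preceded luminescence imaging.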
# Pol iota inh – qHTS for Inhibitors of Polymerase Iota. DNA polymerase iota (Homo sapiens), Q9UNA4. Pol iota fluorescent replication assay, 10 min. Potency, µM (titrated, usually from 115 µM), for inactives: top-dose activity, negative = inhibition, actives largely listed as inhibitors. actives 1% (n = 390,000); note: potency is the fitted concentration of half-maximal effect
# Target sequence (Q9UNA4 whole entry, looked up): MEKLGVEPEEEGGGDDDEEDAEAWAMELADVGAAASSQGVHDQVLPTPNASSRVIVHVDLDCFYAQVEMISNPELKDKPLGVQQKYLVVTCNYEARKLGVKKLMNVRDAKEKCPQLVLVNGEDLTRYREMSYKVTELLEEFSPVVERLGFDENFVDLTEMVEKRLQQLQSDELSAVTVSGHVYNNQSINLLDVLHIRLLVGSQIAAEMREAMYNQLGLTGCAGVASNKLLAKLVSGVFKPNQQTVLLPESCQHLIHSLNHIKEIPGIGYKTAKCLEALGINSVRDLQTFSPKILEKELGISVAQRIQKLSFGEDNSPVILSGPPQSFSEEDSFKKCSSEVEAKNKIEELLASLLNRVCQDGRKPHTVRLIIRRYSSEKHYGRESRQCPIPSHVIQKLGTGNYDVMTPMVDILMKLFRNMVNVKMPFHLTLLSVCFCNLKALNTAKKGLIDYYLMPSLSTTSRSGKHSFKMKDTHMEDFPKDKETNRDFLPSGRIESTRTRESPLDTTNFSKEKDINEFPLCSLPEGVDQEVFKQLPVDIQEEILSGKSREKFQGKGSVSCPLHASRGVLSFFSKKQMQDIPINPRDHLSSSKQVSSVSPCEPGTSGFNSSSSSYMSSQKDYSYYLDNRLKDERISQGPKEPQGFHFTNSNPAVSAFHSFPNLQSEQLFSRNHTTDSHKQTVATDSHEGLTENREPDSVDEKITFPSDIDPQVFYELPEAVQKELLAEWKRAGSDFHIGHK
#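 Pol iota at 10 nM preincubated 15 min with compounds at room temperature; reaction started with fluorescent substrate, 50 nM final. Fluorescence read kinetically at 0 and 10 min; buffer-only wells as negative control.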
# Pol iota confirm – qHTS for Inhibitors of Polymerase Iota: Confirmatory Assay for Cherry-picked Compounds | shares compounds with Pol kappa inh | Pol iota primer extension, TAMRA/BHQ fluorescence | Potency, µM, most hits filed as inhibitors | actives 77% (n = 1,500) | AID 720496, 2013; note: potency is the fitted concentration of half-maximal effect
# Pol eta inh-2 – qHTS for Inhibitors of Polymerase Eta: Confirmatory Assay for Cherry-picked Compounds; Potency, µM, usual class: inhibitors; actives 64% (n = 2,600); shares compounds with Pol eta inh-1; Pol eta primer extension, TAMRA/BHQ fluorescence, 10 min; note: potency is the fitted concentration of half-maximal effect
# WRN helicase inh-2 – qHTS for Inhibitors of WRN Helicase: Confirmatory Assay for Cherry-picked Compounds. shares compounds with WRN helicase inh-1. WRN helicase DNA unwinding, fluorescence kinetic. Potency, µM (series often up to 57.1 µM), inactives show top-dose activity, negative = inhibition, usual class: inhibitors. actives 63% (n = 610); note: potency is the fitted concentration of half-maximal effect; nearly all actives have a fitted effect of over 65% in size
# TO displacement – qHTS for Inhibitors of WRN Helicase: Thiazole Orange DNA Binding Counterscreen; shares compounds with WRN helicase inh-1; thiazole orange DNA binding displacement, fluorescence; Potency, µM (highest dose often 57.1 µM), inactives show at the highest dose activity change, negative = inhibition, most hits filed as inhibitors; actives 10% (n = 610); AID 720499, 2013;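 note: drop in dye fluorescence marks compound binding to DNA; potency is the fitted concentration of half-maximal effect; % is set by controls: 0 for no effect and ±100 for the full control effect; nearly all actives have a fitted effect of over 60% in size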
# BLM helicase inh – qHTS for Inhibitors of WRN Helicase: BLM Helicase Counterscreen for WRN Inhibitors. Potency, µM (titrated, usually from 57.1 µM), without a hit: at the highest dose activity change, negative = inhibition, most hits filed as inhibitors. shares compounds with WRN helicase inh-1. actives 60% (n = 610). Recombinant BLM helicase DNA unwinding, red fluorescence; note: potency is the fitted concentration of half-maximal effect; nearly all actives have a fitted effect of over 60% in size
# * marks the source's active call; other numbers are inactive results; ? = inconclusive; . = no result shown; [ ] = another dose, or the depositor's remark. Unless noted, calls come from the whole dose curve; as a rule, active = well fitted curve in the direction sought with a large enough effect; inconclusive = small, poorly fitted or top-dose-only effect, or another doubt; inactive = no such curve, though single readings can be large; an effect the other way counts as inactive or inconclusive.
SMILES,Pol eta inh-1,POLB inh,Pol kappa inh,WRN helicase inh-1,PI5P4K alpha inh,Pol iota inh,Pol iota confirm,Pol eta inh-2,WRN helicase inh-2,TO displacement,BLM helicase inh
N#CNC(=O)c1ccc(-n2cccc2/C=C2\NC(=O)N(CC(=O)Nc3ccc(F)cc3)C2=O)cc1,.,.,.,.,.,.,26.7*,47.8*,6.07µM*,9.61µM*,3.83µM*
CCOC(=O)CSc1nc(=O)n2cccc(C)c2n1,4.7%,0.5%,-4.2%,2.5%[57.1 µM],12.1,21.5%,.,.,.,.,.
Cc1cc(=O)oc2cc(Oc3ccc(C(N)=O)cc3[N+](=O)[O-])ccc12,-8.9%,12.0%,-20.0%,?,-14.3,?,.,.,?,-8.8%,-17.2%
O=Cc1[nH]c2ccccc2c1N(C(=O)CCl)c1ccc([N+](=O)[O-])cc1,-13.4%,-1.7%,-0.2%,-4.9%,-1.9,6.5%,.,.,.,.,.
O=C(Nc1ccc2nc(-c3ccc4nc[nH]c4c3)[nH]c2c1)c1cccs1,20µM*,4.47µM*,35.5µM*,39.8µM*,?,1.12µM*,?,?,21.5µM*,-17.3%,24.1µM*
O=C(CCSCCC(=O)NCc1ccco1)NCc1ccco1,11.2µM*,22.4µM*,?,13.4µM*,?,-69.1%,33.6*,26.9*,21.5µM*,-12.7%,17.1µM*
O=C1OC(c2cccs2)=N/C1=C/c1ccc(-c2cccc(C(=O)O)c2)o1,14.1µM*,3.55µM*,44.7µM*,?,-70.2*,20µM*,37.7*,26.9*,19.2µM*,?,?
Cc1ccc(C)n1-c1sc2c(c1C(=O)O)CCCC2,7.94µM*,14.1µM*,50.1µM*,?,-16.6,?,59.7*,26.9*,13.6µM*,0.0%,15.2µM*

# Screening results from PubChem.
